PubChem BioAssay (NCATS)
Inconclusive results are not listed. A number with no mark means an inactive call. The source made the active and inactive calls. Calls come from the whole dose curve; as a rule, active = well fitted activation curve with a large enough effect; inconclusive = small, poorly fitted or top-dose-only effect; inactive = no such curve, though single readings can be large or run the other way.

These molecules were tested against Cellular tumor antigen p53 (Homo sapiens) (UniProt P04637) (assay: Primary qHTS for small molecule compounds that upregulate eGFP-tagged delta133p53alpha (in N-terminal) cells. (AID 2060322; note: nearly all actives have a fitted effect of over 75% in size;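 for activation: cells pre-induced with doxycycline then dosed without doxycycline; series mostly up to about 56 µM; 0% = DMSO vehicle and 100% = reference activator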)). Details: NCI-H358 eGFP-delta133p53alpha fluorescence, 24 h; activation: active compounds read high.
Method in brief: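 NCI-H358 cells pre-induced 24 h with 10 ng/ml doxycycline for eGFP-delta133p53alpha, plated dox-free and exposed 24 h at 37C to titrated compounds. Fixed, Hoechst-stained; gated GFP peak intensity by laser scanning cytometry, normalized to DMSO (0%) and 57.5 uM 5-azacytidine (100%).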
Potency is the fitted concentration of half-maximal effect.

Sequence of Cellular tumor antigen p53 (Homo sapiens) (P04637 whole entry, looked up): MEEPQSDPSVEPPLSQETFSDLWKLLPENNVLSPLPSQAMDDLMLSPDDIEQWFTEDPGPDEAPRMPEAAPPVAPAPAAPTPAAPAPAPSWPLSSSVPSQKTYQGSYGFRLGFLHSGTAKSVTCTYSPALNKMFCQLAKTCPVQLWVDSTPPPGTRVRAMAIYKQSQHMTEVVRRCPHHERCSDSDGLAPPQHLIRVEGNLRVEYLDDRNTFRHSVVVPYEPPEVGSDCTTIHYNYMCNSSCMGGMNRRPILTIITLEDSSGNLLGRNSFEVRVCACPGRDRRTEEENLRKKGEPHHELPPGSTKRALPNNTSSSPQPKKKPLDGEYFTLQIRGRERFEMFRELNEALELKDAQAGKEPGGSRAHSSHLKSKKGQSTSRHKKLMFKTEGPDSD

Row | Structure (SMILES) | activation | Potency
1 | COc1ccc(C(=O)N2CCN(CC(=O)N3CCOCC3)CC2)cc1 | 3.95% | –
2 | CN(C)CCC[C@@]1(c2ccc(F)cc2)OCc2cc(C#N)ccc21 | 15.3% | –
3 | C[C@H]1[C@H](NC(=O)C(=NOC(C)(C)C(=O)O)c2csc(N)n2)C(=O)N1S(=O)(=O)O | -31.5% | –
4 | CC(C)N=C(N)/N=C(\N)Nc1ccc(Cl)cc1 | 0.837% | –
5 | Cc1c(NC(C)C)c(=O)n(-c2ccccc2)n1C | 11.7% | –
6 | COC(=O)c1cccnc1 | -4.18% | –
7 | Cc1ccc(CCn2c3c(c4cc(Cl)ccc42)CN(C)CC3)cn1 | -20.9% | –
8 | Nc1ccc2cc3ccc(N)cc3nc2c1 | -35.1% | –
9 | CCC[C@@H](NC(=O)[C@@H]1[C@H]2CCC[C@@H]2CN1C(=O)[C@@H](NC(=O)[C@@H](NC(=O)c1cnccn1)C1CCCCC1)C(C)(C)C)C(=O)C(=O)NC1CC1 | 19.1% | –
10 | Cc1cc(C(=O)N2Cc3cnn(C)c3Nc3ccccc32)ccc1CNC(=O)N1CCC[C@H]1C(=S)N1CCCN(C)CC1 | -0.893% | –
11 | O=C(O)Cc1csc(-c2ccc(Cl)cc2)n1 | 15.3% | –
12 | Cc1ccc(O)c([C@H](CCN(C(C)C)C(C)C)c2ccccc2)c1 | 10.7% | –
13 | CCCCCCCCCCCCCCCC(=O)OC[C@@H](NC(=O)C(Cl)Cl)[C@H](O)c1ccc([N+](=O)[O-])cc1 | 7.1% | –
14 | CCOCCOC(=O)/C=C/c1ccc(OC)cc1 | -3.95% | –
15 | CO/N=C(\C(=O)O)c1csc(NC(=O)CCl)n1 | -17.5% | –
16 | C[C@@H]1[C@H](C)CC[C@]2(C(=O)O)CC[C@]3(C)C(=CC[C@@H]4[C@@]5(C)CC[C@H](O)C(C)(C)[C@H]5CC[C@]43C)[C@@H]12 | -12.8% | –
17 | Cc1cc(=O)n(-c2ccccc2)n1C | -16.7% | –
18 | CCCCCC[C@@H](CCC)C(=O)O | -13.4% | –
19 | O=C1NC(=O)C(=Cc2ccc3c(c2)OC(F)(F)O3)S1 | 27.2% | –
20 | Cc1c(-c2ccccc2)oc2c(C(=O)OCCN3CCCCC3)cccc2c1=O | -16.7% | –

Row | Structure (SMILES) | activation | Potency
21 | CN(C)[C@@H]1C(=O)C(C(=O)NCN2CCCC2)=C(O)[C@@]2(O)C(=O)C3=C(O)c4c(O)cccc4[C@@](C)(O)C3C[C@@H]12 (stereo not given in full) | -13% | –
22 | CC(O)CN(CCN(CC(C)O)CC(C)O)CC(C)O (stereo not given) | 22% | –
23 | CCC(=C(c1ccc(O)cc1)c1ccc(OCCNC)cc1)c1ccccc1 | 62.8% | –
24 | CC(C)(C)c1ccc(C(=O)CCCCl)cc1 | 3.95% | –
25 | CC(COc1ccccc1)NN (stereo not given) | 6.69% | –
26 | C1N2CN3CN1CN(C2)C3 | – | 27.6 µM (active)
27 | CC(=O)OCC(=O)[C@@]1(O)CC[C@H]2[C@@H]3CCC4=CC(=O)C=C[C@]4(C)[C@@]3(F)[C@@H](O)C[C@@]21C | -10.7% | –
28 | Oc1cc(O)cc(C=Cc2ccc(O)c(O)c2)c1 | 8.33% | –
29 | CCN(CC)CCN | -0.837% | –
30 | NC(=O)CC[C@@H]1NC(=O)[C@H](Cc2ccccc2)NC(=O)[C@H](Cc2ccc(O)cc2)NC(=O)CCSSC[C@@H](C(=O)N2CCC[C@H]2C(=O)N[C@@H](CCCN=C(N)N)C(=O)NCC(N)=O)NC(=O)[C@H](CC(N)=O)NC1=O | -3.35% | –
31 | COc1ccc(S(=O)(=O)N2c3ccc(Cl)cc3[C@@](O)(c3ccccc3Cl)[C@H]2C(=O)N2CCC[C@@H]2C(N)=O)cc1OC | -10.9% | –
32 | CCCCCOC(=O)Nc1nc(=O)n([C@@H]2O[C@H](C)[C@@H](O)C2O)cc1F (stereo not given in full) | -14.6% | –
33 | COc1cc2c(cc1OC)CN(C(=O)[C@H](C)N[C@@H](CCc1ccccc1)C(=O)O)[C@H](C(=O)O)C2 | -10.7% | –
34 | Cc1cccc(C)c1NC(=O)CC12CCCN1CCC2 | 5.86% | –
35 | C[N+]12CCC(CC1)C(OC(=O)C(O)(c1ccccc1)c1ccccc1)C2 (stereo not given) | -8.47% | –
36 | CCCCc1nc(Cl)c(CO)n1Cc1ccc(-c2ccccc2-c2nn[nH]n2)cc1 | -19.2% | –
37 | COc1cc(C=CC(=O)CC(=O)C=Cc2ccc(O)c(OC)c2)ccc1O | – | 39.5 µM (active)
38 | CN1C(=O)c2ccccc2C1=O | 7.53% | –
39 | [O-][n+]1ccccc1SSc1cccc[n+]1[O-] | – | 0.379 µM (active)
40 | N#Cc1ccc(-c2csc(NN=C3CCCC3)n2)cc1 | -8.94% | –
